Measured values from PubChem BioAssay AID2313 (Broad Institute, 2010).
Screen size: about 22,000 compounds; about 460 (2.1%) were called active. Another 2% or so got no clear call; they are omitted.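 Rule for the calls: active = mean inhibition across valid replicates above about 65% (limit read from the data); inconclusive = mean under the limit, yet half or more replicates past it; inactive = the rest.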 Shown is part of a subset that was picked to be rich in actives.

Assay: Shh-driven Gli reporter inhibition – luminescence, Shh-LIGHT2 cells, Gli-luciferase, primary screen (AID 2313);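 note: pathway switched on by Shh-conditioned medium diluted 1 in 25 in low serum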
Settings: 30 h, stronger effect = higher value

inhibition, inactive:
Cc1ccc(S(=O)(=O)N(C)C[C@@H]2Oc3c(NC(=O)Nc4ccccc4)cccc3C(=O)N([C@H](C)CO)C[C@H]2C)cc1 -14.6%
O=C(Oc1ccc(Cl)cc1)c1csc(C2COc3ccccc3O2)n1 (stereo not drawn) -8.84%
Cc1cc(C(=O)Nc2cccc3c2O[C@@H](CN(C)Cc2ccncc2)[C@@H](C)CN([C@@H](C)CO)C3=O)n(C)n1 -8.53%
CCOC(=O)c1cc2ccccc2nc1C -33.8%
CC1OC(OC2C(OC3C(O[C@H]4CC[C@@]5(C)C(CC[C@]6(C)C5CC=C5[C@@H]7CC(C)(C)C[C@@H](O)[C@]7(C)CC[C@]56C)C4(C)C)OC(C(=O)O)C(O)C3O)OC(CO)C(O)C2O)C(O)C(O)C1O (stereo partly drawn) 7.2%
CC1(C)CC[C@@]2(C(=O)O)C(C1)C1=CCC3[C@@]4(C)CC[C@H](O)C(C)(C)C4CC[C@@]3(C)[C@]1(C)C[C@H]2O (stereo partly drawn) -24.6%
C[C@@H]1CCCCO[C@@H](CN(C)C(=O)Nc2cccc3ccccc23)[C@@H](C)CN([C@H](C)CO)C(=O)c2cc(NS(C)(=O)=O)ccc2O1 33.2%
CCOC(=O)c1nnn2c1nc(N1CCN(c3ccccc3)CC1)c1ccccc12 37.6%
O=C(CSc1nnc2n1CCCN2)c1ccccc1 -28.2%
COc1cc([C@H]2OC[C@H]3[C@@H]2CO[C@@H]3c2cc(OC)c(O[C@@H]3O[C@H](CO)[C@@H](O)[C@H](O)[C@H]3O)c(OC)c2)cc(OC)c1O 2.06%
CC[N+]1=C(C)C(C)(C)c2cc(-c3ccccc3)ccc21 32.5%
COc1ccc(NC(=O)Nc2ccc3c(c2)CC(=O)N([C@H](C)CO)C[C@H](C)[C@H](CN(C)Cc2ccncc2)O3)cc1 32.2%
COc1ccc(S(=O)(=O)N(C)C[C@H]2Oc3ccc(NC(=O)Nc4c(C)noc4C)cc3C(=O)N([C@@H](C)CO)C[C@@H]2C)cc1 14.6%
C[C@@H]1CN([C@H](C)CO)C(=O)Cc2cc(N(C)C)ccc2O[C@H]1CN(C)S(C)(=O)=O -5.86%
COc1ccc(CCN=C2SCC(=O)N2Cc2ccccc2)cc1OC 13.3%
CC(C)NC(=O)N(C)C[C@@H]1Oc2ccc(N(C)C)cc2C(=O)N([C@@H](C)CO)C[C@H]1C -15.2%
C[C@@H]1CN([C@@H](C)CO)C(=O)c2cccc(NC(=O)Nc3ccc(F)cc3)c2O[C@H]1CN(C)Cc1ccc(-c2ccccc2)cc1 2.55%
C[C@@H]1CCCCO[C@H](CN(C)C(=O)NC2CCCCC2)[C@@H](C)CN([C@H](C)CO)C(=O)c2cc(NC(=O)CCC(F)(F)F)ccc2O1 20.6%
C[C@@H]1CN([C@@H](C)CO)C(=O)c2cc(NC(=O)Nc3ccc(C(F)(F)F)cc3)ccc2O[C@@H]1CN(C)Cc1ccncc1 10.7%
C[C@H](CO)N1C[C@H](C)[C@H](CN(C)C(=O)Nc2ccc(C(F)(F)F)cc2)Oc2ccc(N(C)C)cc2CC1=O -27.1%
C[C@H](CO)N1C[C@H](C)[C@H](CN(C)S(=O)(=O)c2cccs2)Oc2ccc(NC(=O)Nc3ccccc3)cc2C1=O -3.56%
COc1ccc(S(=O)(=O)Nc2cccc3c2O[C@@H](CN(C)C(=O)Nc2ccccc2)[C@@H](C)CN([C@H](C)CO)C3=O)cc1 2.98%
C[C@@H]1CN([C@H](C)CO)C(=O)Cc2cc(NS(=O)(=O)c3ccc(Cl)cc3)ccc2O[C@H]1CN(C)S(=O)(=O)c1cccs1 -21.8%
C=C1CCC2C(C)(C)C(O)CCC2(C)C1CC/C(C)=C/C(=O)O (stereo not drawn) 4.62%
C[C@@H]1CN([C@H](C)CO)C(=O)c2cccc(N(C)C)c2O[C@H]1CN(C)S(=O)(=O)c1cn(C)cn1 3.08%
Cc1noc(C)c1NC(=O)Nc1ccc2c(c1)C(=O)N([C@H](C)CO)C[C@@H](C)[C@@H](CN(C)C(=O)NC(C)C)O2 -44%
O=C(NCCN1CCCCC1)Nc1cccc2ccccc12 48.1%
Cc1ccc2nc(C)c3c(c2c1)N(c1ccccc1)CC3 34.9%
C[C@@H]1O[C@@H](Oc2cc(O)c3c(=O)c(O[C@@H]4O[C@@H](C)[C@H](O)[C@@H](O)[C@H]4O)c(-c4ccc(O)cc4)oc3c2)[C@H](O)[C@H](O)[C@H]1O -11.3%
C[C@@H]1CN([C@H](C)CO)C(=O)Cc2cc(NC(=O)CCCN(C)C)ccc2O[C@H]1CN(C)CC1CCCCC1 18.8%
Cc1ccc(NC(=O)CC(=O)Nc2ccc(C)cc2)cc1 -21.5%
C[C@@H]1CN([C@@H](C)CO)C(=O)c2cccc(NC(=O)c3cnccn3)c2O[C@H]1CN(C)S(=O)(=O)c1cccs1 36.2%
COc1ccc(NC(=O)N(C)C[C@@H]2Oc3c(NC(=O)NC4CCCCC4)cccc3C(=O)N([C@H](C)CO)C[C@H]2C)cc1 -15.5%
Cc1ccc(S(=O)(=O)Nc2cccc3c2O[C@@H](CN(C)S(=O)(=O)c2ccc(C)cc2)[C@H](C)CN([C@@H](C)CO)C3=O)cc1 -18.7%
COc1ccc(CN(C)C[C@H]2Oc3ccc(NS(=O)(=O)c4ccc(C)cc4)cc3C(=O)N([C@@H](C)CO)C[C@H]2C)cc1 29.4%
COC(=O)c1sc(SC)c(-c2ccn(S(=O)(=O)c3ccc(Cl)cc3)n2)c1C 14.7%
COc1ccc(CNC(=O)c2c(C)oc3c2cc(OC(C)=O)c2ccccc23)cc1 -2.05%
Cc1ccc(C(=O)c2coc3ccc(O)c(CN(C)C)c23)cc1 38.9%
CC(C)NC(=O)N(C)C[C@@H]1Oc2ccc(NS(=O)(=O)c3cn(C)cn3)cc2C(=O)N([C@@H](C)CO)C[C@@H]1C 8%
COC(=O)C1=CO[C@@H](O[C@@H]2O[C@H](CO)[C@@H](O)[C@H](O)[C@H]2O)[C@@H]2[C@@](C)(O)[C@@H](OC(=O)/C=C/c3ccc(OC)c(OC)c3)C[C@]12O 3.81%
Cc1noc(C)c1S(=O)(=O)Nc1ccc2c(c1)CC(=O)N([C@H](C)CO)C[C@@H](C)[C@@H](CN(C)Cc1ccncc1)O2 48%
CCCN(C)C[C@@H]1OCCCC[C@@H](C)Oc2ccc(NS(=O)(=O)c3c(C)noc3C)cc2C(=O)N([C@H](C)CO)C[C@@H]1C 35.2%
C[C@H]1CN([C@@H](C)CO)C(=O)c2cccc(NS(=O)(=O)c3ccc(F)cc3)c2O[C@@H]1CN(C)Cc1ccncc1 3.57%
C[C@H](CO)N1C[C@H](C)[C@H](CN(C)CC2CC2)Oc2ccc(NS(=O)(=O)c3ccccc3)cc2CC1=O -5.84%
CC1(C)CC[C@]2(C(=O)O[C@@H]3O[C@H](CO)[C@@H](O)[C@H](O)[C@H]3O)CC[C@]3(C)C(=CCC4[C@@]5(C)CC[C@H](O[C@@H]6O[C@H](C(=O)O)[C@@H](O[C@@H]7OC[C@H](O)[C@H](O)[C@H]7O)[C@H](O)[C@H]6O)C(C)(C)C5CC[C@]43C)C2C1 (stereo partly drawn) 35.4%
COc1ccc(NC(=S)SC)cc1OC -54.6%
C=C1C2=CC(=O)O[C@@H](c3ccoc3)[C@]2(C)CCC1[C@@]1(C)C=CC(=O)C(C)(C)[C@@H]1CC(=O)OC (stereo partly drawn) -0.584%
C[C@@H]1CCCCO[C@H](CN(C)Cc2ccc(Cl)c(Cl)c2)[C@@H](C)CN([C@H](C)CO)C(=O)c2cc(NS(=O)(=O)c3cn(C)cn3)ccc2O1 -46.4%
C[C@H](CO)N1C[C@H](C)[C@H](CN(C)C(=O)NC2CCCCC2)Oc2c(NC(=O)C3CC3)cccc2C1=O -11.9%
NC(=S)c1cnn2c(C(F)(F)F)cc(C(F)(F)F)nc12 -19.5%
Cc1ccc(-c2c[n+](=O)c3c(n2[O-])CCC3)cc1 -26.9%
C[C@H]1CN([C@@H](C)CO)C(=O)Cc2cc(NC(=O)Cc3ccccc3)ccc2O[C@@H]1CN(C)S(=O)(=O)c1ccc(Cl)cc1 22.7%
COc1ccc(CN(C)C[C@H]2Oc3c(NS(=O)(=O)c4ccccc4)cccc3C(=O)N([C@H](C)CO)C[C@@H]2C)cc1 -36.7%
COc1ccc(NC(=O)N(C)C[C@@H]2Oc3c(NC(=O)c4ccc(-c5nccs5)cc4)cccc3C(=O)N([C@H](C)CO)C[C@@H]2C)cc1 20.7%
C[C@@H]1CN([C@H](C)CO)C(=O)c2cccc(NS(=O)(=O)c3ccc(F)cc3)c2O[C@H]1CN(C)Cc1ccc(Oc2ccccc2)cc1 23.1%
Cc1ccc(NC(=O)C2C3C=CC(C3)C2C(=O)O)cc1 (stereo not drawn) -27.3%
C[C@@H]1CN([C@@H](C)CO)C(=O)c2cccc(NC(=O)NC3CCCCC3)c2O[C@@H]1CN(C)CC1CCCCC1 -35.3%
Cc1ccc(S(=O)(=O)N(C)C[C@H]2Oc3ccc(NC(=O)C4CC4)cc3C(=O)N([C@H](C)CO)C[C@H]2C)cc1 2.25%
COc1ccc(S(=O)(=O)Nc2cccc3c2O[C@@H](CN(C)S(=O)(=O)c2ccccc2)[C@@H](C)CN([C@@H](C)CO)C3=O)cc1 -0.37%
CC(C)NC(=O)N(C)C[C@H]1Oc2c(NS(=O)(=O)c3cccs3)cccc2C(=O)N([C@H](C)CO)C[C@H]1C -35.4%
CCCN(C)C[C@@H]1OCCCC[C@@H](C)Oc2ccc(NC(=O)CCCN(C)C)cc2C(=O)N([C@H](C)CO)C[C@@H]1C -7.4%

inhibition, active:
C/C=C(/C)C(=O)O[C@H]1CC(C)(C)C[C@H]2C3=CCC4[C@@]5(C)CC[C@H](O[C@@H]6O[C@H](C(=O)O)[C@@H](O[C@@H]7O[C@H](CO)[C@H](O)[C@H](O)[C@H]7O[C@@H]7O[C@H](CO)[C@@H](O)[C@H](O)[C@H]7O)[C@H](O)[C@H]6O[C@@H]6O[C@@H](C)[C@H](O)[C@@H](O)[C@H]6O)C(C)(C)C5CC[C@@]4(C)[C@]3(C)[C@@H](O)[C@@H](O)[C@@]12CO (stereo partly drawn) 99.7%
CC[C@]1(O)C[C@@H]2CN(CCc3c([nH]c4ccccc34)[C@@](C(=O)OC)(c3cc4c(cc3OC)N(C)[C@H]3[C@@](O)(C(=O)OC)[C@H](OC(C)=O)[C@]5(CC)C=CCN6CC[C@]43[C@@H]65)C2)C1 88.5%
O=C(c1ccccc1)c1cnn(-c2ccc(Cl)cc2)n1 79.3%
C[C@H]1CN([C@@H](C)CO)C(=O)c2cccc(NC(=O)Nc3ccccc3)c2O[C@H]1CN(C)S(=O)(=O)c1ccc(Cl)cc1 108%
C[C@@H]1CN([C@H](C)CO)C(=O)c2cc(NC(=O)c3ccncc3)ccc2O[C@H]1CN(C)Cc1ccc(Oc2ccccc2)cc1 73.2%
Cc1ccc(NC(=O)c2cccc(N(C)C)c2)cc1NC(=O)c1ccc(O)cc1 83.8%
O=c1n(Cc2ccccc2)c2ccccc2n1Cc1ccccc1 96.1%
